From ChEMBL document CHEMBL3988442, “University of Dundee, Small-Polar-MMV Screening Library” (2021)
Screen size: about 48,000 compounds; about 13,000 (27%) showed an effect of 50% or more. Some of the results follow.

The compounds below were run on Wolbachia pipientis (assay: Anti-Wolbachia Cell-Based Screen). Conditions: 5 µM.
Assay type: functional
Design: scale not given: in the data most compounds retested in dose-response had high values
In the case of `CCOCCNC(=O)c1cccc(S(=O)(=O)NC[C@@H]2C[C@H](F)CN2)c1`, the “Percent Effect” value is reported as -1.824%.
For `Cc1cc(-n2nc(C)nc2-c2cn(CCN)nn2)ccn1`, the “Percent Effect” value was -45.52%.
In the case of `Cc1ccccc1-c1cncc(C2CCN(Cc3ccccn3)CC2)n1`, the “Percent Effect” value is reported as 93.34%.
With `COCCO[C@H]1CCN(C(=O)c2ccno2)[C@H]1Cc1cnn(C)c1` the “Percent Effect” value was -8.767%.
In the case of `Cc1ccc(CN2CCc3ncnc(-c4ccc(F)cc4)c3CC2)o1.O=C(O)C(F)(F)F`, the “Percent Effect” value is reported as -0.3748%.
For `Cc1cnn(CC2CN(CC(=O)N(C)Cc3ccsc3)CCO2)c1` (stereo not drawn), the “Percent Effect” value was 117%.
In the case of `COC(=O)[C@@H]1C[C@H](NC(=O)c2cc(=O)[nH]c3ccc(C)cc23)CN1C`, the “Percent Effect” value is reported as 103.5%.
For `O=C1NCC(C(=O)Nc2ncc(Cc3cccc(F)c3)s2)N1` (stereo not drawn), the “Percent Effect” value was 100.2%.
`O=C1NCC2(CCCN(Cc3ccc(F)cc3)C2)Oc2ccccc21` (stereo not drawn) was tested, and the “Percent Effect” value was 110.4%.
With `CC(=O)c1cn(CCC(=O)NCCC(=O)O)c2ccccc12` the “Percent Effect” value was 11.28%.
In the case of `CCC1(CNCc2ncc[nH]2)CCCC1`, the “Percent Effect” value is reported as -14.89%.
In the case of `CN1CCN(Cc2cccnc2)C2(CCN(Cc3ccccn3)C2)C1=O.O=C(O)C(F)(F)F.O=C(O)C(F)(F)F.O=C(O)C(F)(F)F` (stereo not drawn), the “Percent Effect” value is reported as 9.415%.
In the case of `Cc1cc(=O)n2ncnc2n1CC(O)COCc1ccccc1Cl` (stereo not drawn), the “Percent Effect” value is reported as -44.43%.
`CC(C)CCCNC(=O)Nc1ccc(Cl)c(C(N)=O)c1` was tested, and the “Percent Effect” value was 118.7%.
For `O=C(c1ccc(-n2cnnc2)cc1)N1CCCC(n2ccnc2)C1` (stereo not drawn), the “Percent Effect” value was 107.8%.
For `Cc1ccc(CN2Cc3ccnn3CC(COCc3cccnc3)C2)o1` (stereo not drawn), the “Percent Effect” value was -8.625%.
In the case of `Cn1c2ccccc2c2ncn(CCN3CCOCC3)c(=O)c21`, the “Percent Effect” value is reported as 100.8%.
For `COc1ccccc1C(=O)NS(=O)(=O)c1cccc(C#N)c1`, the “Percent Effect” value was 106.4%.
With `Cc1ccc(-n2ncc(C(=O)N(C)C3CCN(C)CC3)c2N)cc1C` the “Percent Effect” value was 137.5%.
`CC(C)Oc1ccccc1-c1cc(CN)ccc1F` was tested, and the “Percent Effect” value was 10.62%.
In the case of `Cc1nc(O)cc(CCNc2nccc(CCC(F)(F)F)n2)n1`, the “Percent Effect” value is reported as 19.69%.
In the case of `Nc1ccnc(C(=O)N2CCCC3(CCC(=O)N(C4CCCC4)C3)C2)c1` (stereo not drawn), the “Percent Effect” value is reported as 1.558%.
For `CCC[C@@H]1CN(C(=O)c2ccccc2-c2ncc[nH]2)C[C@H]1N(C)C`, the “Percent Effect” value was 29.83%.
For `CC1(C)[C@H]2CC=C(CN3CCCn4nc(C(=O)NCCO)cc4C3)[C@@H]1C2`, the “Percent Effect” value was 10.58%.
With `CC(NC(=O)NCC1(c2ccc(Cl)cc2)CC1)c1nncn1C` (stereo not drawn) the “Percent Effect” value was 123.5%.
`Cc1noc(C)c1CC(=O)N1CCC(c2ccn3nccc3n2)CC1` was tested, and the “Percent Effect” value was 116.9%.
For `O=C(C1CCCCC1)N1CCN(Cc2nc(-c3ccco3)no2)CC1`, the “Percent Effect” value was 98.36%.
For `CCc1nc(C2CCCN2C(=O)c2ccoc2C)no1` (stereo not drawn), the “Percent Effect” value was -2.017%.
In the case of `CCCN1CCC(N2CCC(Cn3cc(CC(C)O)nn3)CC2)CC1` (stereo not drawn), the “Percent Effect” value is reported as -21.76%.
In the case of `CCN(Cc1ccoc1)C(C(N)=O)c1ccc(C#N)cc1` (stereo not drawn), the “Percent Effect” value is reported as 0.4454%.
For `CCS(=O)(=O)N1CCC2(CN(c3cccc(F)c3)C(=O)CN2C)C1.O=C(O)C(F)(F)F` (stereo not drawn), the “Percent Effect” value was 7.629%.
For `Cc1cc(CNc2cc(-c3ccoc3C)nn2CCO)c(C)o1`, the “Percent Effect” value was -24.32%.
For `Cc1ccccc1C(=O)N1Cc2c(Cn3ccnc3)nn(C)c2C1.O=C(O)C(F)(F)F`, the “Percent Effect” value was -9.207%.
`Cc1cc(N2CCCCCC2)n2nc(C)c(C)c2n1` was tested, and the “Percent Effect” value was -8.895%.
With `CCc1c(O)nc(SCC(=O)N(CC)CC)n(C(C)CC)c1=O` (stereo not drawn) the “Percent Effect” value was -0.2531%.
With `CCOCC1CN(CCOc2ccc(Cl)cc2)Cc2c1cnn2C.O=C(O)C(F)(F)F.O=C(O)C(F)(F)F` (stereo not drawn) the “Percent Effect” value was -5.642%.
In the case of `Cc1nc2cc(OCc3nc(C(=O)NC(C)(CO)CO)co3)ccc2s1`, the “Percent Effect” value is reported as 17.49%.
For `O=C(c1ccc(S(=O)(=O)NCC(F)F)cc1)N1CC[C@H]2CNC[C@H]21`, the “Percent Effect” value was -11.61%.
`O=C(NCc1ccco1)[C@@H]1COC[C@H]2CN(c3ncc(F)cn3)C[C@H]21.O=C(O)C(F)(F)F` was tested, and the “Percent Effect” value was 0.4075%.
`O=C(CCc1cccs1)N1CCC(N2CCNC2=O)CC1` was tested, and the “Percent Effect” value was 8.278%.
In the case of `Fc1cccc(N2CCOC3(CCCN(c4nncs4)C3)C2)c1` (stereo not drawn), the “Percent Effect” value is reported as -6.078%.
With `O=C(c1cc(C2CC2)on1)N1C[C@H]2CC[C@](O)(c3ccccc3F)[C@H]2C1` the “Percent Effect” value was 127.6%.
In the case of `CN1CCC(N2CCOC[C@H]2c2nc(-c3ccncc3)c[nH]2)CC1`, the “Percent Effect” value is reported as -3.647%.
In the case of `Cc1nn(C)c(C)c1OCC(=O)NCC(O)c1ccsc1` (stereo not drawn), the “Percent Effect” value is reported as 4.904%.
With `Cc1cccc(CN2C[C@@H](F)[C@@H](OCc3nc4ccccc4[nH]3)C2)n1` the “Percent Effect” value was -1.113%.
With `COc1ccc(S(=O)(=O)NC(=O)c2cscn2)cc1C` the “Percent Effect” value was -8.824%.
With `Cc1ccc(NC2(C(=O)NCCCN)CCCC2)cc1` the “Percent Effect” value was -6.352%.
In the case of `Cc1ncsc1C(=O)NC1CCN(CC(=O)NCc2ccccc2)CC1`, the “Percent Effect” value is reported as 0.6366%.
With `Cc1cc(CN2CCN(C(=O)NCc3nc(C)cs3)CC2)on1` the “Percent Effect” value was -3.882%.
For `O=C(O)C(F)(F)F.c1csc(CNCC2COCc3c(-c4ccoc4)nnn3C2)n1` (stereo not drawn), the “Percent Effect” value was 7.766%.
`NC(=O)c1csc(C(=O)N2CCCCC2Cn2cccn2)c1` (stereo not drawn) was tested, and the “Percent Effect” value was -5.921%.
For `O=C1CC(C(=O)N2CCc3sccc3C2)CN1Cc1cccnc1` (stereo not drawn), the “Percent Effect” value was -4.394%.
For `Cc1nn(C)c(N(C)C)c1CNC1CCOc2c(F)cccc21` (stereo not drawn), the “Percent Effect” value was -12.9%.
For `CCN1CC(C(=O)NCc2nn(CC)c3ccccc23)CCC1=O` (stereo not drawn), the “Percent Effect” value was 10.79%.
`CN(C)CCN(C)c1nc(CCc2ccccc2)nc2c1cnn2C` was tested, and the “Percent Effect” value was 4.899%.
For `Brc1ccc(CN2CCC(NCc3ncc[nH]3)CC2)cc1`, the “Percent Effect” value was 0.1556%.
In the case of `Cc1c(NC(=O)N(C)CCCc2cnn(C)c2)cnn1C`, the “Percent Effect” value is reported as -9.365%.
For `CCc1cnc(CN(C(C)=O)C2CCN(CCc3ccccn3)C2)o1` (stereo not drawn), the “Percent Effect” value was 119.1%.
